# Test results as given in PubChem BioAssay (NCI).
# Compounds without any hit were thinned out: in the full panel of roughly 83,000, 20% have a hit.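 In brief: 96-well plates, 48 h treatment, single concentration, percent growth endpoint.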 Unmarked numbers belong to inactive results. Active and inactive are the calls of the source. The calls were made as follows: active = growth percent below 10; inactive = the rest.
# System: DU-145 prostate
# Test: NCI-60 one-dose screen, 48 h (100 = growth as untreated, 0 = no growth, -100 = all killed)
# Conditions: 10 µM unless noted
row,Compound,growth
1,O=C(CCCCCCNC(=O)C(O)(O)C(F)(F)F)Nc1ncc(-c2ccccc2)s1,3.28% (active)
2,Cc1ccc(-c2nc(SCC(=O)c3ccccc3)nc(Nc3ccc(S(N)(=O)=O)cc3)c2C#N)cc1,60.7%
3,NC(=O)c1c(NC(=O)c2ccc(C(F)(F)F)cc2)sc2c1CCC(=O)C2,59%

# System: K-562 leukemia
# Test: as above
# Conditions: 10 µM unless noted
row,Compound,growth
1,CCCC/C(=C\c1ccc(O)c(O)c1)C(=O)NC(Cc1ccccc1)C(=O)C(=O)NCCc1ccc(OC)cc1 (stereo not drawn),91.5%
2,CCN(CC)c1ccc(/C=N/NC(=O)c2ccc(NS(C)(=O)=O)cc2)cc1,14.8%
3,Cc1ccc(C)c(NC2=C(Cl)C(=O)c3nc(C)ccc3C2=O)c1,1.06% (active)
4,O=C(CSc1nnc(-c2cccs2)n1-c1ccccc1)Nc1ccccc1F,26.6%
5,Cc1ccc(CSC2=C(Cl)CN(c3ccc(Cl)cc3)C2=O)cc1,100%
6,Cn1ncc2c(C(=O)c3ccc(F)cc3)nc(C(C)(C)C)nc21,104%
7,O=C(CSc1nc2ccccc2c(=O)n1-c1ccccc1)N/N=C/c1ccc(Oc2ccc(Cl)cc2)cc1,61.2%
8,Cc1cccc(N2CCN(C3=C(Cl)C(=O)c4ncccc4C3=O)CC2)c1,9.9% (active)
9,N/C(=N\C(N)=N\c1nc2ccccc2s1)c1ccc(Cl)cc1,86.9%
10,N#Cc1nc(-c2ccccc2)oc1N1CCC(C2(C(F)(F)F)N=N2)CC1,90%
11,CC(C)(C)c1cc(NC(=O)Nc2ccc(-c3cn4c5c(sc4n3)CCc3cn(CCCN4CCCCC4)cc3-5)cc2)no1,3.01% (active)
12,Cc1csc(/N=C(N)/N=C(\N)c2cccc(Br)c2)n1,57%
13,Cc1cc2nc(C(Cl)Cl)nc(-c3ccc(S(=O)(=O)N(C)C)cc3)n2n1,14.1%
14,C#Cc1nc(/C=C\CCCCCCC(=O)NO)cs1,14.7%
15,O=C1C(SCc2ccccc2)=C(Cl)CN1c1ccccc1,62%
16,CN1c2ccccc2Sc2cc(/C=N/Nc3ccnc4cc(Cl)ccc34)ccc21,-7.83% (active)
17,NS(=O)(=O)c1ccc(CCn2c(-c3ccc(C(=O)O)cc3)nc(-c3ccccc3)c2-c2ccccc2)cc1,96.8%
18,CCCc1cc2cc(-n3nc(CC)c4c3CC(C)(C)CC4=O)cc(NC3CCC(O)CC3)c2c(=O)[nH]1 (stereo not drawn),10.9%
19,O=S(=O)(NCCCNc1nccc(-c2[nH]c(-c3ccccc3)nc2-c2ccc(F)c(O)c2)n1)c1cccc(F)c1,49.3%
20,CCCCCCNC(=O)Oc1ccc(/C(=C(/C)c2ccc(OC)cc2)c2ccc(OCCN3CCCCCC3)cc2)cc1,2.71% (active)

row,Compound,growth
1,CCOC(=O)Nc1ccc2c(ccn2C(=O)c2cccc(F)c2)c1,14.2%
2,O=C(CCCCCCNC(=O)C(O)(O)C(F)(F)F)Nc1ccc(Cl)cc1,14.4%
3,CCS(=O)(=O)Nc1ccc(C(=O)CC2(O)C(=O)Nc3ccccc32)cc1 (stereo not drawn),93.5%
4,COc1cccc(N2CCN(C3=C(Cl)C(=O)c4ncccc4C3=O)CC2)c1,7.16% (active)
5,Nn1c(=O)n(-c2cccc(C(F)(F)F)c2)c(=O)c2cc(-c3ccc(F)cc3F)ccc21,6.85% (active)
6,CC(=O)N1N=C(c2cc3ccccc3oc2=O)CC1c1cn(-c2ccccc2)nc1-c1ccc(C)cc1 (stereo not drawn),103%
7,NS(=O)(=O)c1cccc(Nc2nc(SCC(=O)c3ccc(Cl)cc3)nc3c2CCC3)c1,90.2%
8,O=C(CCCCCCNC(=O)c1csc(Br)n1)NO,13.8%
9,Cc1[nH]c(C(=O)Nc2ccccc2OCc2cccc(C(=O)NCCN)c2)cc1Cl,2.16% (active)
10,O=C(/C=C/Nc1ccc(S(=O)(=O)Nc2ncccn2)cc1)c1ccc(N=Cc2c(O)[nH]c3ccccc23)cc1,97.1%
11,Nc1cc(C(=O)N/N=C\c2ccc(OC(F)F)c(OC3CCCC3)c2)nn1CC(O)c1ccccc1 (stereo not drawn),88.4%
12,Cc1ccc(C(=O)Nc2ccc(CNCCN3CCOCC3)c(C(F)(F)F)c2)cc1C#Cc1cnc2cccnn12,5.07% (active)
13,COc1cc2c3c(cc4c5c(ccc4c3c1OC)OCO5)N(CCN(C)C)C2=O,1.42% (active)
14,Cc1ccc2c(n1)C(=O)C(Cl)=C(Nc1cccc(C)c1C)C2=O,-2.38% (active)
15,CN(C)CC(=O)Nc1nc(-c2cccc(NS(=O)(=O)c3cccc4c(N(C)C)cccc34)c2)cs1,65.1%
16,COc1ccc(NC2=C(Br)C(=O)C(C)=C(C)C2=O)cc1OC,-7.89% (active)
17,COc1cccc2c1[C@H](OC)[C@]13O[C@@]1(C2=O)[C@H](O)[C@H](C)[C@@](O)(C(=O)[C@@H]1O[C@H]1C)[C@@H]3O,-27% (active)
18,O=C(CCCCCCNC(=O)C(O)(O)C(F)(F)F)Nc1ncc(-c2ccccc2)s1,11.7%
19,Cc1ccc(-c2nc(SCC(=O)c3ccccc3)nc(Nc3ccc(S(N)(=O)=O)cc3)c2C#N)cc1,70.1%
20,NC(=O)c1c(NC(=O)c2ccc(C(F)(F)F)cc2)sc2c1CCC(=O)C2,7.94% (active)
